PubChem BioAssay AID588342 (National Center for Advancing Translational Sciences (NCATS), 2011)
Screen size: about 360,000 compounds; about 25,000 (6.9%) were called active. Roughly 9% stayed inconclusive and do not appear here. The call rests on the fitted dose curve; in most records, active means well fitted inhibition curve with a large enough effect; inconclusive means small, poorly fitted or top-dose-only effect; inactive means flat fitted curve, though single readings scatter. The list comes from a sample in which actives are over-represented; it also holds similar structures and randomly drawn compounds. A call without a number means that no potency is given here.

Target: Luciferin 4-monooxygenase (Photinus pyralis) (UniProt P08659)
Sequence (P08659 whole entry, looked up): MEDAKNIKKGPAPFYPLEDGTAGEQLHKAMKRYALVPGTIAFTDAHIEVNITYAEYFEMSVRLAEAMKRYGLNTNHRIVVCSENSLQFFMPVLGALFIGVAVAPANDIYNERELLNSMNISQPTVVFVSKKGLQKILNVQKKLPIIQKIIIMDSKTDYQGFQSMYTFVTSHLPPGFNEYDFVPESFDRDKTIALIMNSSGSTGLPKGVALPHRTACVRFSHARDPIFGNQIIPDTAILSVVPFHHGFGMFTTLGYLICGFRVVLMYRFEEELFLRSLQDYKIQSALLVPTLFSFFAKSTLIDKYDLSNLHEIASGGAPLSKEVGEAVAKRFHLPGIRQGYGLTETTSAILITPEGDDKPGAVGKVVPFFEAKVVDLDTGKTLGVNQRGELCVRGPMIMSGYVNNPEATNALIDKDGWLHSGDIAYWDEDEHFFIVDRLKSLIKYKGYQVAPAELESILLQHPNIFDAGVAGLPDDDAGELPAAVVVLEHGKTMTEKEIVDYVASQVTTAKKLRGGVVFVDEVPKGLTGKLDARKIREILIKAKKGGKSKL
Test: qHTS profiling assay for firefly luciferase inhibitor/activator using purifed enzyme and Km concentrations of substrates (counterscreen for miR-21 project); further: nearly all actives have a fitted effect of over 55% in size
Settings: purified FLuc, luminescence inhibition; series mostly up to 57.5 µM
Method in brief: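 Purified P. pyralis luciferase, 10 nM final, with Km-level 10 uM D-luciferin and 10 uM ATP in 50 mM Tris acetate pH 7.5, 10 mM Mg acetate, 0.01% Tween-20, 0.05% BSA; 6-point qHTS titration about 60 µM downward; luminescence read.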
Potency means the concentration at half of the fitted maximal effect.

Compound	Potency
Cc1csc2nc(COC(=O)c3ccccc3NC(=O)c3ccccc3Cl)cc(=O)n12	inactive
C/C(=C\C(=O)c1cccnc1)Nc1ccc(C)c(C)c1	6.75 µM (active)
COc1ccc(C)cc1NC(=O)C(=O)NCCc1sc(-c2cccc(C)c2)nc1C	inactive
CCCn1nc(C(=O)OCc2nc(N)nc(Nc3ccccc3C)n2)c2ccccc2c1=O	inactive
O=C(Cn1ncc(N2CCCC2)c(Br)c1=O)c1ccc(Cl)cc1	19 µM (active)
O=C(COc1ccccc1F)OCc1cc(=O)n2nc(C3CCCCC3)sc2n1	inactive
Cc1cc(OC(C)C(=O)Nc2sc3c(c2C(N)=O)CCCC3)ccc1Cl (centres undefined)	inactive
CCc1ccc(S(=O)(=O)Nc2cc3c(C(=O)OCc4ccccc4)c(C)oc3c3ccccc23)cc1	inactive
COc1cc(OC)c(C(=O)Nc2ccccc2-c2ccccc2)cc1OC	inactive
O=C(COC(=O)C1CC2CCCC(C1)C2=O)NC(=O)c1ccccc1 (centres undefined)	inactive
CC(CCCc1ccccc1)NC(=O)c1nn(-c2ccc(Cl)cc2)nc1CO (centres undefined)	inactive
O=C(Nc1ccccc1N1CCCC1)c1ccc(F)c(S(=O)(=O)N2CCOCC2)c1	inactive
COc1ccc(CC(=O)NCCc2sc3nc(-c4ccc(OC)cc4)nn3c2C)cc1	inactive
Cc1cc2cc3c(N)[nH]nc3nc2cc1C	4.78 µM (active)
Cc1ccc2[nH]c(=O)c(COC(=O)c3ccccn3)cc2c1	inactive
O=S(=O)(Nc1ccccc1Br)c1cccs1	inactive
O=C(Nc1ccccc1)O/N=C1/CCCc2occc21	16.9 µM (active)
O=C(Nc1ccc2c(c1)OCCO2)C1CCCN(c2ncccn2)C1 (centres undefined)	0.953 µM (active)
CCOC(=O)c1oc2ccc(S(=O)(=O)n3nc(-c4ccccc4OC)cc3N)cc2c1C	inactive
CCOC(=O)c1cc(OC(=O)c2ccccc2Cl)n(-c2ccccc2)n1	inactive
COc1ccc(-c2nc3nc(C)cc(C)n3c2Nc2c(C)cccc2C)cc1	inactive
Brc1ccc(CN2CC[C@H]3C=CCc4cccc(c43)C2)cc1	inactive
Cc1ccc2nc(/C(C#N)=C/c3ccc(-c4ccc(C(=O)OC(C)C)cc4)o3)[nH]c2c1	inactive
COc1ccc(C(=O)OCC(=O)Nc2ccc3[nH]c(=O)[nH]c3c2)c(OC)c1OC	inactive
Cc1cccc(C)c1OCCN1CCOCC1	inactive
CCCCN(C)CCCNC(=O)c1cc(-c2cccs2)nc2ccccc12	inactive

Compound	Potency
NCCCCCC(=O)N/N=C/c1ccc2nccnc2c1	inactive
CCOC(=O)C(Cc1ccccc1)NC(=O)CCC(=O)c1ccc(OC)cc1 (centres undefined)	inactive
CCOC(=O)c1c(NC(C)=O)c2c3c(sc2n1Cc1c(C)cc(C)cc1C)CCCC3	inactive
O=C(Cn1c(=O)n(Cc2ccccc2)c(=O)c2sc3ccccc3c21)Nc1ccccc1F	inactive
COc1cc(C#Cc2ccc3cc(CCCO)oc(=O)c3c2)cc(OC)c1	4.78 µM (active)
O=C(O)c1ccc(N/N=C/c2ccc3ncccc3c2)cc1	0.675 µM (active)
COc1ccc(NC(C)=O)cc1NC(=O)CN1CCN(c2ccc(F)cc2)CC1	inactive
CC(C)c1ccc(NC(=O)NC2CCCCC2)cc1	6.75 µM (active)
O=C(NNC(=O)C1CCC1)c1ccccc1	inactive
Cc1ccc(NC(=O)C2CC(=O)N(c3ccc4c(c3)OCCO4)C2)cc1S(=O)(=O)N1CCCCCC1 (centres undefined)	inactive
O=S(=O)(c1ccc(Cl)cc1)c1nnn2c1nc(NC1CCCC1)c1sccc12	inactive
Oc1ccc(/C=N/N(Cc2ccccc2)c2ccccc2)cc1	inactive
CCOC(=O)c1ccc(NC(=O)C2CC(=O)N(c3ccc(C(C)C)cc3)C2)cc1 (centres undefined)	inactive
COc1ccc(C(=O)COC(=O)COc2ccc(C)c(C)c2)cc1	inactive
CCCc1cc(=S)n2c([nH]c3ccccc32)c1C#N	19 µM (active)
COc1ccc2nc(NC(=O)c3ccc(Br)s3)sc2c1	3.01 µM (active)
COc1ccc(Cl)cc1NC(=O)C(C)Sc1nc2c(c(=O)[nH]1)CCCC2 (centres undefined)	inactive
COc1ccccc1C(=O)NC(CCSC)C(=O)N1CCN(C(C)=O)CC1 (centres undefined)	inactive
C#CCN1CC(C)/C(=N/O)CC1C (centres undefined)	inactive
CC(C)(C)c1ccc(/C=C/C(=O)Nc2ncccn2)cc1	4.78 µM (active)
NC(=O)CC[C@@H]1NC(=O)[C@@H]2CCCN2C(=O)c2cc([N+](=O)[O-])cc(F)c2NCCC[C@@H](C(N)=O)NC1=O	inactive
COc1ccc(Cl)cc1NC(=O)c1sc2nc3c(cc2c1N)CN(C)CC3	inactive
CCOC(=O)c1ccc(NC(=O)CCS(=O)(=O)c2ccc3c(c2)oc(=O)n3C)cc1	inactive
Cc1ccc(C(=O)COC(=O)C(Cc2c[nH]c3ccccc23)NC(=O)c2ccc(Br)cc2)cc1 (centres undefined)	inactive
COc1ccc2oc(=N)c(C(=O)Nc3ccc(Br)cc3)cc2c1	inactive
C/C(=N\NC(=O)c1cc(-c2ccc(O)cc2)nc2ccccc12)c1cccnc1	6.01 µM (active)

Compound	Potency
CC(=O)c1c(C)[nH]c(C(=O)COc2ccc3c(C)cc(=O)oc3c2)c1C	inactive
O=C(OCc1cc(=O)n2nc(C3CC3)sc2n1)c1ccccc1Cl	16.9 µM (active)
CCOc1ncccc1C(=O)OCC(=O)N1c2ccccc2CC1C (centres undefined)	inactive
C[C@H](OC(=O)n1ccnc1)[C@@H]1O[C@@]2(C)CCC[C@@H]1O2	inactive
CSc1ccc(CCNC(=O)c2cnn(-c3ccccc3)c2-n2cccc2)cc1	inactive
CC(=O)CCC(=O)c1ccc2ccccc2c1	26.9 µM (active)
COc1ccc(C(=O)C2CCCN(C(=O)c3cc(C)on3)C2)cc1F (centres undefined)	inactive
Cc1nccn1CC(=O)N/N=C/c1ccc(O)c(O)c1	inactive
Cc1csc(NC(=O)C2CCN(S(=O)(=O)c3ccccc3)CC2)n1	inactive
COc1cccc(C(=O)CC(=O)C(=O)Nc2ccc([N+](=O)[O-])cc2C)c1	inactive
CC(=O)N(C)c1ccc(NC(=O)C(F)(F)F)cc1	inactive
COc1ccc2[nH]cc(/C=C(/C#N)S(=O)(=O)c3ccccc3)c2c1	inactive
c1ccc(-c2cn3c(n2)CCc2ccc4cccnc4c2-3)cc1	10.7 µM (active)
COc1cccc2c1cc1c(=O)n(CC(=O)N3CCN(c4ccccc4)CC3)nc(C)n12	inactive
CC(=O)Oc1ccc2c(C)c(CC(C)O)c(=O)oc2c1 (centres undefined)	inactive
Cc1cc(C)cc(OCC(=O)Nc2c(C(=O)c3ccccc3)oc3ccccc23)c1	inactive
Cc1ccc(C2CC(c3cccc(C)c3)n3nc(N)nc3N2)cc1 (centres undefined)	inactive
Cc1nc(Nc2ccc3c(c2)OCCO3)c2nnn(Cc3ccccc3Cl)c2n1	26.9 µM (active)
O=C(Nc1nnc(CCN2CCCCC2)s1)c1cccc(Cl)c1	inactive
COc1ccc(-n2cnc3cc(C(=O)NC4CCCC4)ccc32)cc1	inactive
Cc1ccc2nc(-c3ccc(NC(=O)CN(C)S(=O)(=O)c4ccccc4)cc3)sc2c1	15.1 µM (active)
CCOC(=O)C1CCCN(CC(=O)Nc2cc(C)c3c(=O)oc4ccccc4c3n2)C1 (centres undefined)	inactive
CCOC(=O)c1c(C)oc2ccc(N(C(=O)c3ccncc3)S(=O)(=O)c3ccc(CC)cc3)cc12	inactive
COc1ccc(C)cc1NC(=O)c1cc(-c2ccccc2)nc2c1cnn2C(C)C	inactive
COc1ccc(C(=O)N2CCCN(C)CC2)c(OC)c1	inactive
CCOC(=O)c1c(NC(=O)c2cc(CC)on2)sc(C(C)=O)c1C	inactive

Compound	Potency
Cc1cc(F)ccc1NS(=O)(=O)c1ccc(-n2cccn2)cc1	inactive
Cc1ccc(Cl)cc1NC(=O)CCS(=O)(=O)c1ccc(Br)s1	inactive
CCN(CC)c1ccc(/C=N/NC(=O)CNC(=O)c2cccs2)cc1	23.9 µM (active)
COc1ccc(OCc2cc(C(=O)NCC3(C)COC3)no2)c(Cl)c1	19 µM (active)
O=C(c1ccc2nc(N3CCOCC3)sc2c1)N1CCN(c2ccc(Cl)cc2)CC1	inactive
COc1cc(C(=O)NC(=S)NCc2ccco2)cc(OC)c1OC	inactive
CC1CCCN(c2cc3c(cc2F)c(=O)c(S(=O)(=O)c2cccc(Cl)c2)cn3Cc2ccccc2)C1 (centres undefined)	inactive
Cc1cccc(NC(=O)Cn2nc(-c3ccc(Cl)cc3)c3ccccc3c2=O)c1	inactive
Cc1ccccc1N1CC(c2nc3ccccc3[nH]2)CC1=O (centres undefined)	inactive
COc1ccc(NS(=O)(=O)c2ccc(NC(=S)NC(=O)/C=C/c3ccc(C)cc3)cc2)nn1	inactive
CC(O)c1nc2ccccc2n1Cc1ccc([N+](=O)[O-])cc1 (centres undefined)	inactive
COc1cccc(CNC(=O)CCCC(=O)Nc2cccc([N+](=O)[O-])c2)c1	inactive
O=C(O)C1CCCN1S(=O)(=O)c1ccc(Br)cc1 (centres undefined)	inactive
O=C(Nc1ccc(Cl)cn1)c1ccc2c(c1)OCCO2	1.35 µM (active)
Cc1[nH]c2c(C(=O)N3CCCC(CCC(=O)NCc4ccccc4F)C3)cccc2c1C (centres undefined)	inactive
CC(C)Sc1oc(-c2cccs2)nc1S(=O)(=O)c1ccc(Cl)cc1	inactive
C=Cc1ccc(Cn2c(C(=O)O)c(CNC3CCCC3)c3ccc(C)cc32)cc1	inactive
Cc1cccc(C(=O)N2CCC(c3nc4ccccc4s3)CC2)c1	inactive
COc1cc(N=Cc2c(O)[nH]c3ccccc23)cc(OC)c1OC	inactive
CCOc1ccc(-c2cc3nc(C4CCN(C(=O)OC(C)(C)C)CC4)c(C(=O)Nc4cccc(CC)c4)cn3n2)cc1	inactive
O=[N+]([O-])c1ccc(N/N=C2/CCCCC2c2ccccn2)c([N+](=O)[O-])c1 (centres undefined)	inactive
O=C(c1cc2c(s1)CCC2)N1CCN(c2ccccc2)CC1	inactive
COc1cc(/C=C(\C#N)c2nc3c(s2)CC(C)CC3)ccc1O (centres undefined)	0.675 µM (active)
O=C(NNS(=O)(=O)c1ccc(F)cc1)c1cnccn1	inactive
CC(=O)c1ccc(NC(=O)COc2ccccc2-c2nc(-c3ccccc3)no2)cc1	inactive
CCOc1ccc(NCCC(=O)c2ccc3c(c2)OCO3)cc1	21.3 µM (active)
